Source: PubChem BioAssay AID720519 (National Center for Advancing Translational Sciences (NCATS), 2013)
Records with an inconclusive call do not appear. The source made the active and inactive calls. Calls come from the whole dose curve; as a rule, active = well fitted activation curve with a large enough effect; inconclusive = small, poorly fitted or top-dose-only effect; inactive = flat fitted curve, though single readings scatter.

experiment: qHTS for Inhibitors of Cell Surface uPA Generation: Confirmatory Assay for Cherry-picked Compounds; conditions: cell surface uPA activity generation, qHTS confirmation; series mostly up to 115 µM
How it was run: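 RAW 264.7 cells at 4000/well, incubated overnight, then treated with compounds. After 24 h at 37 C, viability was read by ATPlite luminescence. An increase in signal indicates blocked uPA-dependent LF entry.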

Potency, inactive:
COc1ccc(CC(=O)Nc2nc(C)cs2)cc1OC
O=C(O)CC1(CC(=O)NCc2ccc(Cl)cc2)CCCCC1
COc1ccc(OC)c(S(=O)(=O)N2CCC(NC(=O)c3ccccc3)CC2)c1
COc1ccc(NC(=O)CCNS(=O)(=O)c2ccccc2F)cc1S(=O)(=O)N1CCOCC1
C/C(=N\NC(=O)c1cccc([N+](=O)[O-])c1)c1cccnc1
Cc1cc(=O)[nH]c(=S)[nH]1
CCOCCCn1c(SCC(=O)Nc2oc(C)c3c(C)n[nH]c(=O)c23)nc2ccccc2c1=O
CCN1CCN(Cc2ccc(NC(=O)c3cc(NC(=O)c4cncc(-c5cccs5)c4)cc(OC)c3)cc2C(F)(F)F)CC1
N#CCCN(C(=O)COC(=O)c1ccc2c(c1)NC(=O)CS2)c1ccc2c(c1)OCCO2
CCC(C)C(NC(=O)c1ccccc1)C(=O)Nc1ccc(S(=O)(=O)Nc2cc(C)nc(C)n2)cc1 (centres undefined)
COc1cccc(C(=O)NCC(c2ccco2)N2CCc3ccccc3C2)c1 (centres undefined)
O=C(COC(=O)C1CC2C=CC1C2)NCc1ccccc1Cl (centres undefined)
Cc1ccc(Cl)c(N/C=C/C(=O)c2ccccc2)c1
CCOC(=O)C1=C(C)N(Cc2ccccc2)C(=O)NC1c1ccc(OC)cc1 (centres undefined)
COc1ccccc1N1CCN(C(=O)CCC(=O)N2CCN(c3ccc(F)cc3)CC2)CC1
O=C(NC(=O)c1ccccc1)Nc1cccc(S(=O)(=O)N2CCCCC2)c1
CCOc1ccc(NS(=O)(=O)c2coc(C(N)=O)c2)cc1
O=C(O)c1cc(N=Nc2c(O)[nH]c3ccc([N+](=O)[O-])cc23)ccc1Cl
Cc1ccc(S(=O)(=O)N(C)c2ccc(OC(=O)c3ccc(=O)[nH]c3)cc2)cc1
Cc1nc(NC(=O)COC(=O)CCc2ccccc2)c(Cl)cc1Cl
CCCCCCCCCOC(=O)C1N2C(=O)[C@@H](NC(=O)COc3ccccc3)[C@H]2SC1(C)C (some centres undefined)
Cc1ccc2cc(C=O)c(Cl)nc2c1
Cc1ccc(C(CC(=O)N2CCCC2)c2ccccc2)c(O)c1 (centres undefined)
COc1ccc(C(=O)CC2(C(=O)O)CCCCC2)cc1
C[C@@H](C(=O)Nc1ccc2ccccc2c1)[C@@H]1C[C@@]1(C)[C@@H](NC(=O)c1cccnc1)c1ccccc1
COc1ccc(S(=O)(=O)N2CCN(Cc3ccccc3)CC2)c(C)c1
COCCN(C(=O)c1ccc(OC2CCN(S(=O)(=O)N(C)C)CC2)cc1)C(C)C
COc1cc(CCC(=O)OCC(=O)Nc2ccc(C)cc2Br)cc(OC)c1OC
COc1ccc(N2CCN(S(=O)(=O)c3ccc4c(c3)NC(=O)CS4)CC2)cc1
Cc1nc(SCC(=O)NCCN2C(=O)CSC2=O)nc(C)c1C
COc1ccc(OC)c(N2C(=O)CC(Cc3cc(C)cc(C)c3)C2=O)c1 (centres undefined)
O=C(NC(=S)Nc1c(F)cc(F)cc1Br)c1ccc2c(c1)OCCO2
CCOc1ccc(NC(=S)N2CCC(c3ccc(C)cc3)C2)cc1 (centres undefined)
O=C(CNC(=O)N1CC(=O)Nc2ccccc21)Nc1cc(Cl)ccc1Cl
Cc1ccccc1C(=O)Nc1ccccc1N1CCCCC1
COc1cccc(NC(=O)CN(C)C(=O)c2csc3c2CCCC3)c1
C[C@@]12C(=O)N(CC3CCCO3)CC(=O)N1[C@H]1c3cc(Cl)ccc3OC[C@@H]1[C@@H]2c1ccccc1 (some centres undefined)
O=C(COC(=O)Cn1cnc2ccccc21)NCc1ccc(F)cc1
COc1cccc(C(=O)Cn2c(NCCCO)nc3ccccc32)c1
